Source: PubChem BioAssay (several laboratories)
Shown are actives, neighbours in structure and some others; about 4.1% of the full set was active somewhere.
MEKK2 mut-MEK5 – MEK5 binding signal on mutant MEKK2 PB1, primary screen, biochemical, multiplex bead flow cytometry, Alexa488-MEK5; Alexa488-MEK5 binding to MEKK2 mutant; percent response, % at 10 µM; actives 0.35% (n = 290,000); in the data active means percent response above about 24%, passing the limit was not always enough
CHT PAM – CHT positive allosteric modulators, primary screen, cell-based, membrane potential dye, choline EC20. High affinity choline transporter 1 (Homo sapiens), Q9GZV3. CHT-expressing cells; stronger effect = higher value; LV-AA mutant CHT in HEK293 cells. B-score at 10 µM. actives 0.49% (n = 310,000). AID 488977, 2010;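 active means initial fluorescence not abnormally high and integrated response B-score, plate-corrected, over 3 SD above library mean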
Target sequence (Q9GZV3 whole entry, looked up): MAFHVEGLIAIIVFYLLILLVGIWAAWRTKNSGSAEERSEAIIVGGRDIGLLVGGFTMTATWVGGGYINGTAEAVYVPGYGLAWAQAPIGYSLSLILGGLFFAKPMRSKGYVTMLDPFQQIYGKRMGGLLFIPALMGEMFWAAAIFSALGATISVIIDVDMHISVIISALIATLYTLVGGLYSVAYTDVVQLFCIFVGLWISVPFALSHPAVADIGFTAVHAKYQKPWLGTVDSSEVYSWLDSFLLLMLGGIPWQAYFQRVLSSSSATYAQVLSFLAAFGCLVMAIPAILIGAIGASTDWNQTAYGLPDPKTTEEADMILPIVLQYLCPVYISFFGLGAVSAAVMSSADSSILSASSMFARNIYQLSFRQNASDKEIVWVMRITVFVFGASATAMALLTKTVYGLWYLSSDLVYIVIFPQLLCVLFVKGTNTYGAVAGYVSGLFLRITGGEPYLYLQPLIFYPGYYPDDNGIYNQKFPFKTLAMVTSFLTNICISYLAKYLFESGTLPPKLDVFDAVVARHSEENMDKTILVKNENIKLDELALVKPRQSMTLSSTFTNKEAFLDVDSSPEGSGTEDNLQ
MEKK3 PB1 HTS – modulators of MEKK3-MEK5 PB1 binding, primary screen, biochemical, wildtype MEKK3, multiplex bead flow cytometry, Alexa488-MEK5. Mitogen-activated protein kinase kinase kinase 3 (Homo sapiens), Q99759. bead-based flow cytometry, Alexa488-MEK5 binding to MEKK3; actives lie on both sides; 0 = blocked by unlabeled MEK5, 100 = vehicle. binding response (% of control), % at 10 µM. actives 1.4% (n = 290,000). AID 1529, 2009;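 active means binding response more than 3 SD above or below the average of its plate-row segment, actives on both sides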;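 further: Alexa488 bead fluorescence after subtracting the streptavidin-only scavenger bead signal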
CHT inh – inhibitors of human choline transporter CHT; High affinity choline transporter 1 (Homo sapiens), Q9GZV3; AID 488975, 2010; actives 0.86% (n = 310,000); B-score at 10 µM; CHT-expressing cells, membrane potential dye, choline response; stronger effect = lower value;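 active means B-score over 3 SD under the library average, and starting fluorescence ratio not unusually high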;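 further: choline stimulus applied at its EC90 after an EC20 pre-addition; B-score computed on integrated fluorescence ratio after choline addition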
MEKK2wt PB1 HTS – modulators of MEK5 binding to wildtype MEKK2, primary screen, biochemical, multiplex bead flow cytometry, Alexa488-MEK5. Mitogen-activated protein kinase kinase kinase 2 (Homo sapiens), Q9Y2U5. Alexa488-MEK5 binding to MEKK2 WT; actives lie on both sides. binding response (% of control), % at 10 µM. actives 1.1% (n = 290,000). AID 1531, 2009; in the data active means binding response below about 67% or above about 130%
Mot1-301 SUMO – yeast Mot1-301 growth rescue at high temperature, primary screen, SUMOylation pathway inhibitor project, S. cerevisiae, ATP luminescence, 38.5C; actives 1% (n = 320,000); growth rescue, % at 18.8 µM; S. cerevisiae Mot1-301 growth rescue; percent above DMSO median, 100 means doubled;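 active means every valid replicate shows activation above 250% relative to neutral control wells; inactive means the rest, any valid replicate at or below 250%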
Each line names hits and unclear results; the compound was inactive in the other large screens.

O=C(NCC1CCN(Cc2ccc(Cl)cc2)CC1)C1CCCN(c2ncnc3c2nc2n3CCCCC2)C1 (centres undefined)	MEKK2 mut-MEK5 25
COc1cccc(C2C3=C(N=c4s/c(=C\c5cccc(O)c5)c(=O)n42)c2ccccc2CC3)c1OC (centres undefined)	MEKK3 PB1 HTS 133
COc1c(Cl)cc(Cl)cc1CNc1ccc(S(N)(=O)=O)cc1	Mot1-301 SUMO 327
O=C(CCSc1ccccc1)N1CCOCC1	none
Cc1cccc2sc(N(CCN(C)C)C(=O)c3cc(Cl)sc3Cl)nc12	none
Cc1ccc(C(=O)Nc2cc3[nH]c(=O)oc3cc2C)cc1	Mot1-301 SUMO 303
COC(=O)c1cccc(NC(=S)NC(C)C)c1	none (no result: Mot1-301 SUMO)
COC(=O)CSc1nnc(-c2ccncc2)n1N	none
CCn1nnc(-c2ccccc2NC(=O)c2cc(OC)c(OC)c(OC)c2)n1	none
CC1CC(C)CN(CCCNC(=O)c2ccc3c(c2)N(Cc2ccccc2)C(=O)c2ccccc2S3=O)C1 (centres undefined)	MEKK2wt PB1 HTS 145
Cc1cc([N+](=O)[O-])ccc1NC(=O)CSc1nnc(C)n1C	none
CCOc1ccc(/C=C/C2=Cc3c(sc(NC(=O)CSc4n[nH]c(N)n4)c3C#N)C(C)(C)C2)cc1	MEKK2wt PB1 HTS 31
O=C(C1CCN(Cc2ccc(Cl)cc2)CC1)N1CCN(C(c2ccccc2)c2ccccc2)CC1	MEKK2wt PB1 HTS 145
S=C1NC[C@H](Cc2ccccc2)N1CCCCC1CCCCC1	none
CC(C)c1ccc(NC(=O)C2CCCCC2C(=O)O)cc1 (centres undefined)	Mot1-301 SUMO active (no result: MEKK2 mut-MEK5, MEKK3 PB1 HTS, MEKK2wt PB1 HTS)
COc1cc2c(cc1OC)C(c1ccccc1)N(C(=O)c1cccc(S(C)(=O)=O)c1)CC2 (centres undefined)	none
CC1(C)CCC[C@]2(C)[C@H]3Cc4cc(O)ccc4O[C@]3(C)CC[C@@H]12	none (no result: MEKK2 mut-MEK5, CHT PAM, MEKK3 PB1 HTS, CHT inh, MEKK2wt PB1 HTS)
CN(CC1CCCN(CCc2cccc(C(F)(F)F)c2)C1)C(=O)c1cc2ccccc2o1 (centres undefined)	MEKK2 mut-MEK5 24 (no result: CHT PAM, CHT inh, Mot1-301 SUMO)
O=C(CO/N=C/c1cccc([N+](=O)[O-])c1)Nc1ccc2ccccc2c1	Mot1-301 SUMO 338.0
COc1cc(OC)c(OC)cc1C#N	Mot1-301 SUMO 689
COc1ccc(-c2coc3cc4oc(=O)cc(-c5ccccc5)c4cc23)cc1F	MEKK3 PB1 HTS 132
Cc1ccc2c(c1)C1CCCC3C1N2CC(=O)N3Cc1ccccc1 (centres undefined)	MEKK2wt PB1 HTS 18.0
Cc1ccc(Cc2c(C)nc3nc(SCC(=O)NCCCN4CCCCCC4)nn3c2C)cc1	MEKK2 mut-MEK5 37, MEKK2wt PB1 HTS 234
COc1ccc(COc2cc(-c3cccc(OC)c3)nc3ccc(NC(=O)c4ccc(N(C)C)cc4)cc23)cc1	none
CCOC(=O)C1(CCCc2ccccc2)CCN(C(=O)CCOC)CC1	Mot1-301 SUMO 600.1
O=S(=O)(c1ccc(Cl)cc1)c1snnc1-c1ccccc1	Mot1-301 SUMO 307
CC1Oc2ccccc2C=C1/C=N/Nc1ccc(C(=O)O)cc1 (centres undefined)	Mot1-301 SUMO 401.9
O=C(NCc1cccnc1)C1CCN(S(=O)(=O)c2cc(Cl)ccc2Cl)CC1	none
Cn1nc(C(=O)N2CCN(c3ccccn3)CC2)c2ccccc2c1=O	none (no result: MEKK2 mut-MEK5, MEKK3 PB1 HTS, MEKK2wt PB1 HTS)
CCCCN1C(=O)c2ccc(C(=O)OCC(=O)N3CCN(c4ccccc4)CC3)cc2C1=O	none (no result: MEKK2 mut-MEK5, CHT PAM, MEKK3 PB1 HTS, CHT inh, MEKK2wt PB1 HTS)
CCCOc1ccc(N2C(=O)CC(N3CCC(c4nncn4CC)CC3)C2=O)cc1 (centres undefined)	Mot1-301 SUMO 307
COc1ccccc1C(=O)NCC(=O)NC(C)CCc1ccccc1 (centres undefined)	Mot1-301 SUMO 339.6
C[C@H]1CCC(=O)N([C@H](CN=[N+]=[N-])Cc2ccccc2)CC1	none
CCOc1cc(C2C(C(=O)c3ccco3)=C(O)C(=O)N2CC2CCCO2)ccc1O (centres undefined)	none
CCCCOC(=O)Cn1c(-c2ccccc2)nc2ccccc2c1=O	Mot1-301 SUMO 553
Cc1ccc(C(=O)NCCc2c[nH]c3ccccc23)s1	none
Cc1ccc(C2/C(=C(\O)c3ccc4c(c3)OCCO4)C(=O)C(=O)N2Cc2cccnc2)cc1 (centres undefined)	none
COc1ccc(OC)c(N2C(=O)c3cccnc3C2=O)c1	none
Cc1ccc(S(=O)(=O)N(Cc2cc3cc4c(cc3[nH]c2=O)OCCO4)CC2CCCO2)cc1 (centres undefined)	Mot1-301 SUMO 332.0
Cc1ccccc1OCC(O)Cn1c2ccccc2c2ccccc21 (centres undefined)	none
CCCCC1=CC2=CC(=O)C(C)(OC(=O)c3ccco3)C(=O)C2=CO1 (centres undefined)	none
O=C(CSc1nc(=O)n(CCN2CCOCC2)c2c1CCCC2)Nc1cccc([N+](=O)[O-])c1	none (no result: MEKK2 mut-MEK5, MEKK3 PB1 HTS, MEKK2wt PB1 HTS)
COc1ccc(/C=C2\SC(=Nc3ccccc3)NC2=O)cc1	none
CCCCC(=O)N(Cc1nc2sc(C)c(C)c2c(=O)[nH]1)C1CCCC1	Mot1-301 SUMO active
CCc1ccc(/C=C2/SC(=S)N(CCC(=O)Nc3cccc(C(=O)O)c3)C2=O)cc1	CHT inh -5.9
COC(=O)c1sc2cc([N+](=O)[O-])cc(SCC(C)C)c2c1N	MEKK2wt PB1 HTS 9.0
CC(=O)Nc1cccc(N(C)S(C)(=O)=O)c1	none
Oc1ccccc1-c1nc2c3ccccc3c3ccccc3c2[nH]1	MEKK2wt PB1 HTS -12.0
Cc1ccc(OCCN2CCN(C)CC2)c([N+](=O)[O-])c1	none
O=C(C1=C[C@H](C2CC2)C[C@H](OCc2ccc(CO)cc2)O1)N1CCN(Cc2ccc3c(c2)OCO3)CC1	CHT inh -5.26
Oc1ccc(N=Nc2ccccc2)o1	Mot1-301 SUMO 312.8
COc1ccccc1-n1cnc2cc(NCc3ccco3)ccc21	CHT PAM 13
COc1cccc2c(=O)c3ccoc3n(C)c12	Mot1-301 SUMO 350
Cc1nn(C)cc1CN(C)S(=O)(=O)c1cccc([N+](=O)[O-])c1	Mot1-301 SUMO 549.8
